Source: PubChem BioAssay
PglD DTNB – blocks C. jejuni PglD acetyltransferase activity; inhibition, % at 12.5 µM; AID 602405; hit rate 0.098% among 360,000; purified PglD enzyme, DTNB colorimetric CoA detection; in the data active means inhibition above about 16%, passing the limit was not always enough; inconclusive means no clear call, values can overlap the other calls
Env fusion inh – inhibitors of HIV Env-mediated cell fusion; HeLa-JRFL Env/CEM21 cell fusion, luciferase; inhibition, % at 12.3 µM; hit rate 1.1% among 360,000;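 active means mean replicate inhibition score of at least 50 and every replicate individually at or above 50; inconclusive means only one of the two criteria met; inactive means mean below 50 and not all replicates reaching 50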;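 further: 0% = plate neutral controls and 100% = maraviroc near 300 nM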
NSD2 HMT inh – inhibitors of human histone methyltransferase NSD2 | O96028 | NSD2 peptide methylation, AlphaScreen, 120 min | inhibition, % at 12.5 µM | hit rate 0.54% among 310,000; in the data active means inhibition above about 50%
CASP6 VEID inh – inhibitors of human caspase-6 | purified caspase-6, Z-VEID-R110 cleavage fluorescence | AID 686996 | inhibition, % at 12.5 µM | hit rate 0.53% among 350,000;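 active means mean inhibition across replicates at least about 35%, with every replicate also reaching that limit, limit read from the data; inconclusive means only one of the two criteria met; inactive means neither criterion met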;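 further: 0% = median of neutral control wells and 100% = no fluorescence left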
Target sequence (P55212 24-179 limits assumed): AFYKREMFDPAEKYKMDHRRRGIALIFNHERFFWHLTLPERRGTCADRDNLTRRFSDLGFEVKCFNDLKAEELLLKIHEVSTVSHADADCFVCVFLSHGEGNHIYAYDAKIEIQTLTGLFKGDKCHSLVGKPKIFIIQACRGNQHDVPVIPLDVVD
Target sequence (P55212 194-293 limits assumed): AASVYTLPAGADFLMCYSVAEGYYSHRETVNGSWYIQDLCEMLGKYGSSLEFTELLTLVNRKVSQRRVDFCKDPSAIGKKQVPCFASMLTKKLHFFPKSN
F508del corr – correctors of CFTR F508del function in bronchial epithelial cells; CFBE cells, YFP halide quenching; stimulated with forskolin plus potentiator P3; % fluorescence drop versus neutral controls; activity (quench increase), % at 7.58 µM; hit rate 0.36% among 350,000; AID 720511;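 active means mean added fluorescence quench of at least 8% versus neutral control, with both replicates also reaching 8%; inconclusive means only one of the mean or replicate conditions met; inactive means mean below 8% and not both replicates reaching 8%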;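 further: cells transiently co-express mutant CFTR-F508del with the halide-sensitive YFP; corrector assay measuring rescue of mutant channel to the surface after 24 h compound exposure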
ALR inh – human ALR oxidase inhibition via reduced H2O2; purified ALR, DTT oxidation, H2O2 HRP-luminol luminescence; inhibition, % (concentration not given with the values); hit rate 3.8% among 290,000;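 active means mean replicate inhibition above about 79%, with every replicate also reaching it, limit read from the data; inconclusive means only one of the two criteria met; inactive means mean below limit and not every replicate reaching it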
Target sequence (P55789 whole entry, looked up): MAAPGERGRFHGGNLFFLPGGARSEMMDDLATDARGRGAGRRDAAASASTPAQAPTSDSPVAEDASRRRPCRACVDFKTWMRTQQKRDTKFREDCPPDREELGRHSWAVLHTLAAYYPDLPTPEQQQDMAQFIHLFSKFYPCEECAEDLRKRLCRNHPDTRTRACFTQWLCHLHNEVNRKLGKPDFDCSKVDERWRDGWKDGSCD
The depositor's hits bear a star; ? = inconclusive; / = no result shown; [ ] = remark or other dose. The list is not random: actives were taken first. Their share in the collection is about 4.1%.

SMILES	PglD DTNB	Env fusion inh	NSD2 HMT inh	CASP6 VEID inh	F508del corr	ALR inh
COc1cccc(-c2ccc3c(c2)O[C@H](CN(C)C)[C@@H](C)CN([C@H](C)CO)S3(=O)=O)c1	-4.2	9.1[16.7 µM]	/	3.4	-1.2	/
CC(C)(C)C1CCc2c(sc(NC(=O)C3CC=CCC3C(=O)O)c2C#N)C1 (stereo not given)	7.9	-11.3	8.3	/	/	96.9*
CCOC(=O)/C=C/[C@H]1CCc2cccc(Cl)c2O1	-4.0	-21.4	/	0.4	-1.0	2.3
O=C(O)[C@@H]1[C@@H](CO)[C@@H]2Cn3c(ccc(/C=C/c4ccccc4)c3=O)[C@@H]2N1Cc1ccc2c(c1)OCO2	-2.4	-8.4[16.7 µM]	/	50.1*	/	/
CCC(C)(C)c1ccc(OCCCC[n+]2ccccc2)c(C(C)(C)CC)c1	/	76.9*	2.8	-140.5	5.8	-9.6
COc1ccccc1N1CCN(/N=C(\C)c2ccccc2O)CC1	-4.2	-6.0	0.6	-3.8	0.0	1.2
Cc1sc2nc(CN3CCOCC3)nc(Cl)c2c1C	/	4.2	-0.1	0.2	/	16.8
C[C@H](CO)N1C[C@H](C)[C@H](CN(C)C(=O)Nc2cccc3ccccc23)Oc2ccc(NC(=O)C3CC3)cc2CC1=O	/	-0.1[16.7 µM]	/	/	2.4	/
CN(C)c1ccc(NC(=O)CSCc2nc3c(nnn3Cc3ccc(F)cc3)c(=O)[nH]2)cc1	5.8	/	/	/	/	/
Nc1c(Cl)ncnc1NCCc1ccc(O)cc1	/	19.4	-1.7	-2.3	-1.8	89.5*
COc1ccc(S(=O)(=O)Nc2ccc3c(c2)[C@@H]2C[C@H](CC(=O)NCC4CC4)O[C@H](CO)[C@@H]2O3)cc1	-2.4	-3.5[16.7 µM]	/	2.2	-2.0	/
[O-][n+]1c2ccccc2[n+]([O-])c2cc(O)ccc21	-0.9	21.1	20.1	67.8*	5.6	37.5
O=C1CCCN1c1ccc(S(=O)(=O)NCCOc2ccccc2)cc1	0.9	30.5	27.2	/	/	-4.8
CCCOC(=O)c1ccc(Oc2cn[nH]c2-c2ccc(O)cc2O)cc1	/	10.2	-2.4	17.7	3.8	84.8*
Cc1ccc(CNS(=O)(=O)c2c(C(=O)N3CCCCC3)c(C)n(C)c2C)cc1	-1.4	-2.4	8.3	0.5	-1.9	4.4
COc1ccc(Nc2nccc(-c3cccc(N)c3)n2)cc1	-0.5	22.9	16.7	-1.0	2.6	99.3*
CC1=CC(=O)C2=C(C)CC[C@@H]3[C@H](OC(=O)[C@H]3C)[C@@H]12	1.4	67.6*	/	-1.1	6.8	2.2
O=C(C[C@@H]1C=C[C@H](NC(=O)Nc2ccc(F)cc2)[C@H](CO)O1)NCCN1CCCC1	-3.6	10.8[16.7 µM]	/	1.6	-0.3	/
Cc1[nH]n(-c2ccccc2)c(=O)c1C(c1ccccc1C(=O)O)c1c(C)[nH]n(-c2ccccc2)c1=O	/	-9.8	-1.0	/	/	7.3
COc1cccc(N2CCN(C(=S)Nc3ccccc3OC)CC2)c1	0.7	2.2	4.6	-5.5	-2.3	?
O=C(C[C@H]1CC[C@H]2[C@@H](COC[C@H](O)CN2C(=O)Nc2ccccc2)O1)NCCc1ccncc1	-0.1	/	/	-2.1	1.7	/
CN(C(=O)c1ccc(Oc2ccc([N+](=O)[O-])cc2)cc1)C1CCCCC1	-1.9	58.8*	4.4	6.0	2.5	-2.2
CC(C)(C)C(=O)Nc1ccc(C(=O)Nc2cccc(Oc3ccc(C(=O)O)c(C(=O)O)c3)c2)cc1	1.2	9.3	5.3	18.7	-3.0	4.4
Cc1cccc2sc(NNC(=O)C3COc4ccccc4O3)nc12 (stereo not given)	5.4	14.6	/	-1.7	-3.7	99.8*
CCn1c(-c2csc3c2CCCC3)n[nH]c1=S	/	-69.1	25.6	/	/	90.9*
SMILES	PglD DTNB	Env fusion inh	NSD2 HMT inh	CASP6 VEID inh	F508del corr	ALR inh
C[C@@H]1CN([C@@H](C)CO)C(=O)c2cc(NC(=O)Nc3ccc(F)cc3)ccc2O[C@@H]1CN(C)S(=O)(=O)c1cn(C)cn1	0.1	0.8[16.7 µM]	/	2.7	0.5	/
CC1Cc2ccccc2N1C(=O)CSc1nc2c(c(=O)n(C)c(=O)n2C)n1Cc1ccccc1 (stereo not given)	5.5	55.6*	0.1	/	/	-5.5
O=C(NCC1CCCCC1)[C@H]1[C@H](CO)[C@H]2Cn3c(cccc3=O)[C@@H]1N2CCc1ccccc1	1.0	/	/	-1.4	/	/
Cc1ccc(SC2CC(=O)N(c3ccc4c(c3)OCCO4)C2=O)cc1 (stereo not given)	/	-4.5	-5.7	2.5	1.2	97.8*
CCN1CCN(S(=O)(=O)c2ccc(Cl)c(C(=O)Nc3ccccc3N3CCCCC3)c2)CC1	3.1	7.3	2.6	0.1	1.2	-50.1
O=C(Nc1ccc(N2CCOCC2)cc1)c1cccc(-n2cnnc2)c1	1.7	/	2.5	4.1	-1.3	1.0
CC(=O)Nc1cccc(NC(=O)CSc2ncc(-c3ccccc3)[nH]2)c1	/	5.5	2.0	-0.5	-1.7	98.6*
CCOc1ccc(CCN2C(=S)N([C@@H](Cc3ccc(O)cc3)CN3CCC[C@@H]3CN3C(=S)NC[C@@H]3CC(C)C)C[C@@H]2Cc2ccc(O)cc2)cc1	-0.4	67.3*	/	1.3	4.3	/
O=C(NCc1ccccc1)/C(=C/c1ccccc1)NC(=O)c1ccco1	-1.2	4.4	-0.3	2.0	0.5	-3.1
CC(O)(CS(=O)(=O)Cc1cccc(C(F)(F)F)c1)C(=O)Nc1cccc(C(F)(F)F)c1 (stereo not given)	-0.1	58.8*	-1.3	/	/	-4.1
C[C@@H]1CN([C@H](C)CO)C(=O)c2cccc(NC(=O)c3ccncc3)c2O[C@H]1CN(C)CC1CCCCC1	0.5	93.4*[16.7 µM]	/	2.0	1.5	/
CCCNC(=O)N1C[C@H](C)[C@H](OC)CN(C)C(=O)c2ccc(NS(=O)(=O)CC(F)(F)F)cc2OC[C@H]1C	/	-2.2[16.7 µM]	/	/	-2.7	/
O=c1c(C=NCc2cccnc2)c(C(F)(F)F)[nH]n1-c1nc2ccccc2s1	/	-15.7	0.1	-0.7	-0.6	99.0*
COC(=O)C(NC(=O)c1ccc(F)cc1)(Nc1ncc(S(=O)(=O)c2ccc([N+](=O)[O-])cc2)s1)C(F)(F)F (stereo not given)	1.5	126.9*	/	/	/	-17.5
C[C@@H]1CN([C@H](C)CO)S(=O)(=O)c2ccc(C#CC3CCCC3)cc2O[C@@H]1CN(C)C(=O)Nc1cc(F)ccc1F	-1.9	-19.8[16.7 µM]	/	0.9	1.8	/
CN1CN(C)c2cccc3cccc1c23	3.6	-75.6	12.1	/	/	98.2*
CCn1c2ccc(C)cc2c2nnc(NN)nc21	-7.0	-83.3	17.1	/	/	98.8*
CC(C)NC(=O)N(C)C[C@H]1Oc2cc(-c3cncnc3)ccc2S(=O)(=O)N([C@@H](C)CO)C[C@@H]1C	-0.8	-50.7[16.7 µM]	/	-2.6	-1.6	/
CCCNC(=O)[C@@H]1[C@@H](CO)[C@@H]2Cn3c(ccc(-c4cccnc4)c3=O)[C@@H]2N1C(=O)c1ccccc1F	-1.4	4.5[16.7 µM]	/	/	/	/
Cn1c(-c2ccccc2)cccc1=O	-1.3	-23.3	3.3	/	/	-2.1
CCOC1=C2[C@H](c3ccc(CC)cc3)N(S(=O)(=O)c3ccc(C)cc3)C[C@H]2C(C#N)(C#N)C(C#N)(C#N)C1	0.6	-90.8	/	-0.4	-2.0	/
